Results on six compounds are retold here after PubChem BioAssay (EPA / NIEHS).

What is called AC50 is the midpoint of the concentration-response curve, whichever way the signal moves.

SMILES strings stand for the structures. Results filed as inconclusive are left out. Active and inactive are the calls of the source. Rule for the calls, unless noted: active = hit-call score of the fitted dose curve at least 0.9, where 1 is the maximum; inactive = score below 0.9.

The target in test [1] is Bile acid receptor (Homo sapiens) (UniProt Q96RI1). Kind of test: OT_FXR_FXRSRC1_1440: Odyssey Thera (OT) 24-hour HEK293T Protein-Complementation Assay for Farnesoid X receptor/SRC-1 Co-activator (AID 2283384; active = hit-call score of the fitted dose curve at least 0.9, where 1 is the maximum). The method in brief: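 Measures ligand-driven FXR–SRC-1 co-activator recruitment in HEK293T via fragment complementation, fluorescence intensity at 24 h. DMSO served as negative control and baseline for gain-of-signal fitting.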
Chain of Bile acid receptor (Homo sapiens) (Q96RI1 whole entry, looked up, the tested form may be a part): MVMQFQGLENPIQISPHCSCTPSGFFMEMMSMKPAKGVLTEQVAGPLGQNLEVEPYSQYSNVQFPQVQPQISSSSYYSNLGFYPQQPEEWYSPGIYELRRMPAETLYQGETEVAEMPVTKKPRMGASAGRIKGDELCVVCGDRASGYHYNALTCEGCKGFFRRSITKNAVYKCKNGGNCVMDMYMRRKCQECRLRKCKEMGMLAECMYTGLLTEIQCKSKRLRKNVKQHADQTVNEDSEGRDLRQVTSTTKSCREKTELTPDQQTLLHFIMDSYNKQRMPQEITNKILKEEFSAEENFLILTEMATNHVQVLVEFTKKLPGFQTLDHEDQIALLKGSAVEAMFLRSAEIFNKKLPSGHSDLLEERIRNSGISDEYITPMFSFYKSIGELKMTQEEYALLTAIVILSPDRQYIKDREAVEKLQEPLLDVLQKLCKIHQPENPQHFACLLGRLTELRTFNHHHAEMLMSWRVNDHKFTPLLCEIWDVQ

The target of test [2] is Peroxisome proliferator-activated receptor gamma (Homo sapiens) (UniProt P37231). Nature of the test: OT_PPARg_PPARgSRC1_0480: Odyssey Thera (OT) 8-hour Protein-Complementation Assay for Peroxisome Proliferator-activated Receptor Gamma / SRC-1 Co-activator (AID 2283387; active = hit-call score of the fitted dose curve at least 0.9, where 1 is the maximum). The method in brief: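 Read-out: 488 nm N/C fluorescence ratio from complemented Venus YFP fragments, ≥350 cells per image, gain-of-signal fitted against DMSO baseline. Fusions of PPARg/SRC-1 with IFP1/IFP2 expressed transiently in HEK293T; compounds applied 8 h.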
Chain of Peroxisome proliferator-activated receptor gamma (Homo sapiens) (P37231 whole entry, looked up, the tested form may be a part): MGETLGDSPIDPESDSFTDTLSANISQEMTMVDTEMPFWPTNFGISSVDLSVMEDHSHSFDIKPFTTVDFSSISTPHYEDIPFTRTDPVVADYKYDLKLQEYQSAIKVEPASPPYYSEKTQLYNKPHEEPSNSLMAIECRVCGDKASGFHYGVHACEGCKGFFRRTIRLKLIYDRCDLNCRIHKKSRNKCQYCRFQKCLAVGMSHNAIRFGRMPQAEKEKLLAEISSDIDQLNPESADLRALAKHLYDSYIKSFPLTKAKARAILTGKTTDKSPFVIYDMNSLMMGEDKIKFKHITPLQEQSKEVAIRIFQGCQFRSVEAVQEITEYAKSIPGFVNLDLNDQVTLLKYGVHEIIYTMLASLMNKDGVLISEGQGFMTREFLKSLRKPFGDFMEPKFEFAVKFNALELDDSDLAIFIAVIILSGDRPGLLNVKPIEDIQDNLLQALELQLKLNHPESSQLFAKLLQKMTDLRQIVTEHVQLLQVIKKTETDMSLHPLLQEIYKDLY

Test [3] has the same target. Kind of test: OT_PPARg_PPARgSRC1_1440: Odyssey Thera (OT) 24-hour Protein-Complementation Assay for Peroxisome Proliferator-activated Receptor Gamma/ SRC-1 Co-activator (AID 2283388; active = hit-call score of the fitted dose curve at least 0.9, where 1 is the maximum). The method in brief: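 HEK293T transiently transfected with PPARg/SRC-1 split-Venus YFP fusions 48 h before dosing, then treated 24 h at 37C. Fixed cells imaged; nuclear/cytoplasmic 488 nm fluorescence ratio, gain of signal versus DMSO.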

Read-out in test [4]: Tumor necrosis factor receptor superfamily member 6 (Homo sapiens) (UniProt P25445)
Nature of the test: LTEA_HepaRG_FAS: Life Technologies and Expression Analysis (LTEA) Assay for Fas cell surface death receptor (FAS) using HepaRG (AID 2283447). The conditions noted are these: mRNA level, 48 h; actives raise or lower the signal. The method in brief: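 Differentiated HepaRG cells in serum-free induction medium were exposed 48 h to 8 half-log concentrations up to 100 uM in 0.5% DMSO, in duplicate. FAS mRNA was measured by qRT-PCR normalised to ACTB, GAPDH and POLR2A; bidirectional fit versus DMSO.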

Read-out in test [5]: Fatty acid synthase (Homo sapiens) (UniProt P49327)
Nature of the test: LTEA_HepaRG_FASN: Life Technologies and Expression Analysis (LTEA) Assay for Fatty Acid Synthase (FASN) using HepaRG (AID 2283448).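 For AC50: differentiated human HepaRG liver cells in serum-free induction medium.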 The conditions noted are these: mRNA level, 48 h; actives raise or lower the signal. The method in brief: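 Cells were plated, cultured 48 h, switched to serum-free induction medium, then dosed in duplicate (max 100 uM, half-log dilutions, 0.5% DMSO) for 48 h. RNA was then isolated and FASN quantified by qRT-PCR.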

Read-out in test [6]: Cyclin D2 (CCND2), CCND2 (gene 894)
Kind of test: LTEA_HepaRG_CCND2: Life Technologies and Expression Analysis (LTEA) Assay for Cyclin D2 (CCND2) using HepaRG (AID 2283449).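 Note: CCND2 transcript measured by TaqMan qRT-PCR and normalised to three housekeeping genes.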 The conditions noted are these: mRNA level, 48 h; actives raise or lower the signal. The method in brief:
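HepaRG, 48 h dosing, 8-pt half-log curve from 100 uM, 0.5% DMSO; duplicate wells. Readout: CCND2 transcript by microfluidic qRT-PCR, housekeeping-normalised; bidirectional fit vs DMSO baseline.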

Read-out in test [7]: Cyclin Dependent Kinase Inhibitor 1A (CDKN1A), CDKN1A (gene 1026)
Nature of the test: LTEA_HepaRG_CDKN1A: Life Technologies and Expression Analysis (LTEA) Assay for Cyclin Dependent Kinase Inhibitor 1A (CDKN1A) using HepaRG (AID 2283450). The conditions noted are these: mRNA level, 48 h; actives raise or lower the signal. The method in brief:
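Differentiated HepaRG cells in serum-free induction medium, exposed 48 h in duplicate to eight half-log concentrations up to 100 uM in 0.5% DMSO. mRNA measured by TaqMan qRT-PCR, normalized to ACTB, GAPDH, POLR2A; bidirectional fit versus DMSO.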

The target in test [8] is Retinoic acid receptor RXR-alpha (Homo sapiens) (UniProt P19793). Nature of the test: OT_NURR1_NURR1RXRa_0480: Odyssey Thera (OT) 8-hour HEK293T Protein Complementation Assay for Nurr1/retinoid X receptor (RXR) (AID 2283385; active = hit-call score of the fitted dose curve at least 0.9, where 1 is the maximum). The method in brief:
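Interaction of bait and prey reconstitutes a functional reporter, whose fluorescence was measured in HEK293T cells dosed with compound for 8 hours. Signal gain relative to DMSO defined the single endpoint.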

The target is the same in test [9]. Nature of the test: OT_NURR1_NURR1RXRa_1440: Odyssey Thera (OT) 24-hour HEK293T Protein Complementation Assay for Nurr1/retinoid X receptor (RXR) (AID 2283386; active = hit-call score of the fitted dose curve at least 0.9, where 1 is the maximum). The method in brief: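 Steps: fragment-tagged Nurr1 and RXRα expressed in HEK293T; compounds added; after 24 h, complemented reporter quantified by fluorescence intensity; signal increase over DMSO fitted as the single endpoint.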

Test [10] can be described thus: CEETOX_H295R_11DCORT: CeeTox H295R High-throughput Steroidogenesis Assay for 11-Deoxycortisol (11DCORT) (AID 2283432). The conditions noted are these: actives raise or lower the signal. The method in brief: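 H295R cells; 10 uM forskolin prestim 48 h; compound in 0.1% DMSO 48 h; media extracted with MTBE; 11-deoxycortisol by LC-MS/MS, 7-point standard curve; gain/loss vs DMSO baseline; viability by MTT in same wells.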

Test [11] is described as follows: CEETOX_H295R_OHPREG: CeeTox H295R High-throughput Steroidogenesis Assay for OH-Pregnenolone (OHPREG) (AID 2283434). The conditions noted are these: actives raise or lower the signal. The method in brief: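 H295R, 10 uM forskolin pre-stim 48 h; test chemical 48 h, 0.1% DMSO final. MTBE extraction, reverse-phase C18 HPLC-ESI+ MS/MS of medium. Gain/loss vs DMSO; viability by MTT in same wells.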

Test [12] is described as follows: CEETOX_H295R_OHPROG: CeeTox H295R High-throughput Steroidogenesis Assay for OH-Progesterone (OHPROG) (AID 2283435).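 For AC50: human adrenal H295R cells primed 48 h with 10 µM forskolin; 17alpha-hydroxyprogesterone secreted into medium measured by HPLC-MS/MS.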 The conditions noted are these: actives raise or lower the signal. The method in brief: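 Steps: seed H295R cells and adhere overnight; stimulate with 10 uM forskolin for 48 h; replace with chemical-containing medium (0.1% DMSO) for 48 h; extract medium with MTBE; quantify 17alpha-hydroxyprogesterone by reverse-phase C18 HPLC-MS/MS against a 7-point curve.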

Test [13] is described as follows: CEETOX_H295R_CORTIC: CeeTox H295R High-throughput Steroidogenesis Assay for Corticosterone (CORTIC) (AID 2283437).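 For AC50: human H295R adrenal cells prestimulated with forskolin before chemical exposure.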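 Note: corticosterone secreted into medium quantified by mass spectrometry.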 The conditions noted are these: actives raise or lower the signal. The method in brief:
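48 h forskolin (10 uM) prestim, then 48 h chemical exposure, final DMSO 0.1%. Readout: corticosterone in medium by LC-MS/MS after MTBE extraction. Gain/loss fit vs DMSO; MTT viability in same wells.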

Test [14] in a line: CEETOX_H295R_CORTISOL: CeeTox H295R High-throughput Steroidogenesis Assay for Cortisol (AID 2283438). The conditions noted are these: actives raise or lower the signal. The method in brief:
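Cortisol synthesis by H295R cells is measured 48 h after chemical dosing, following a 48 h stimulation with 10 uM forskolin. Hormone is extracted and quantified by HPLC-MS/MS, and activity is fitted bidirectionally against the DMSO control.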

Test [15] in a line: CEETOX_H295R_DOC: CeeTox H295R High-throughput Steroidogenesis Assay for DOC (AID 2283439). The conditions noted are these: actives raise or lower the signal. The method in brief: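 Steps: seed H295R, adhere overnight; 10 uM forskolin 48 h; replace with chemical medium (0.1% DMSO) 48 h; collect medium, MTBE extraction, HPLC-MS/MS for DOC. Viability then checked by MTT; cytotoxic chemicals diluted until viability ≥70%.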

A short description of test [16]: CEETOX_H295R_PROG: CeeTox H295R High-throughput Steroidogenesis Assay for Progesterone (PROG) (AID 2283442).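 For AC50: human H295R adrenal cells primed with 10 µM forskolin before dosing.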 The conditions noted are these: actives raise or lower the signal. The method in brief: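 H295R adrenal cells prestimulated 48 h with 10 uM forskolin, then exposed 48 h to test chemical in 0.1% DMSO. Progesterone in medium quantified by HPLC-MS/MS after MTBE extraction; viability checked by MTT in same wells.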

Test [17] has as its target Bile acid receptor (Homo sapiens) (UniProt Q96RI1). Kind of test: OT_FXR_FXRSRC1_0480: Odyssey Thera (OT) 8-hour HEK293T Protein-Complementation Assay for Farnesoid X receptor/SRC-1 Co-activator (AID 2283383; active = hit-call score of the fitted dose curve at least 0.9, where 1 is the maximum). The method in brief: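 PCA, HEK293T, 8 h compound exposure; FXR–SRC-1 binding reconstitutes split reporter; fluorescence intensity; positive-direction fit vs DMSO.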

A short description of test [18]: CEETOX_H295R_ANDR: CeeTox H295R High-throughput Steroidogenesis Assay for Androstenedione (ANDR) (AID 2283436).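 Note: human H295R adrenal cells exposed for 48 h with androstenedione measured in medium.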 The conditions noted are these: actives raise or lower the signal. The method in brief:
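48 h chemical exposure, H295R cells, DMEM/F12 + ITS+ and Nu-Serum. Medium androstenedione: MTBE extraction, C18 reverse-phase HPLC, ESI+ MS/MS. Fit bidirectional vs DMSO; MTT viability in same wells.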

A short description of test [19]: CEETOX_H295R_ESTRADIOL: CeeTox H295R High-throughput Steroidogenesis Assay for Estradiol (AID 2283440).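 Note: estradiol secreted into medium quantified by LC-MS/MS after dansyl derivatisation.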 The conditions noted are these: actives raise or lower the signal. The method in brief:
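H295R cells pre-stimulated 48 h with 10 uM forskolin, then exposed 48 h to chemical in 0.1% DMSO. Medium estradiol quantified by MTBE extraction, dansyl derivatisation and HPLC-MS/MS; bidirectional fit versus DMSO; MTT viability required >/=70%.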

Test [20] can be described thus: CEETOX_H295R_ESTRONE: CeeTox H295R High-throughput Steroidogenesis Assay for Estrone (AID 2283441).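 For AC50: human adrenal H295R cells prestimulated with forskolin for two days.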 The conditions noted are these: actives raise or lower the signal. The method in brief:
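Estrone secreted into medium quantified by LC-MS/MS after dansyl chloride derivatization, following 48 h chemical exposure (0.1% DMSO final) of forskolin-prestimulated (10 uM, 48 h) H295R cells; gain or loss fitted against DMSO; MTT viability in same wells.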

Chain of Retinoic acid receptor RXR-alpha (Homo sapiens) (P19793 whole entry, looked up): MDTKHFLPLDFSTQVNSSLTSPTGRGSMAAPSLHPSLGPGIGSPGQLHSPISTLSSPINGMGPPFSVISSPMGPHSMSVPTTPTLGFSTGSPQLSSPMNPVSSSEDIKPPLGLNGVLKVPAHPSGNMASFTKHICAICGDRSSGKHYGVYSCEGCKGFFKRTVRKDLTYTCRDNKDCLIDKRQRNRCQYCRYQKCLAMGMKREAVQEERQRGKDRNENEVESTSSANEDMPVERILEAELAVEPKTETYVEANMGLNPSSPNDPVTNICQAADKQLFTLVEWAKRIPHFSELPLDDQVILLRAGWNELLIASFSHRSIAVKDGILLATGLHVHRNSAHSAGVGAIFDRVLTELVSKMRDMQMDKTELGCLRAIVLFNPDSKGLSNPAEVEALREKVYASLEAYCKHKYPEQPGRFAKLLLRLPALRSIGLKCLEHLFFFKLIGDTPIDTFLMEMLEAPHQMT
Chain of Fatty acid synthase (Homo sapiens) (P49327 whole entry, looked up): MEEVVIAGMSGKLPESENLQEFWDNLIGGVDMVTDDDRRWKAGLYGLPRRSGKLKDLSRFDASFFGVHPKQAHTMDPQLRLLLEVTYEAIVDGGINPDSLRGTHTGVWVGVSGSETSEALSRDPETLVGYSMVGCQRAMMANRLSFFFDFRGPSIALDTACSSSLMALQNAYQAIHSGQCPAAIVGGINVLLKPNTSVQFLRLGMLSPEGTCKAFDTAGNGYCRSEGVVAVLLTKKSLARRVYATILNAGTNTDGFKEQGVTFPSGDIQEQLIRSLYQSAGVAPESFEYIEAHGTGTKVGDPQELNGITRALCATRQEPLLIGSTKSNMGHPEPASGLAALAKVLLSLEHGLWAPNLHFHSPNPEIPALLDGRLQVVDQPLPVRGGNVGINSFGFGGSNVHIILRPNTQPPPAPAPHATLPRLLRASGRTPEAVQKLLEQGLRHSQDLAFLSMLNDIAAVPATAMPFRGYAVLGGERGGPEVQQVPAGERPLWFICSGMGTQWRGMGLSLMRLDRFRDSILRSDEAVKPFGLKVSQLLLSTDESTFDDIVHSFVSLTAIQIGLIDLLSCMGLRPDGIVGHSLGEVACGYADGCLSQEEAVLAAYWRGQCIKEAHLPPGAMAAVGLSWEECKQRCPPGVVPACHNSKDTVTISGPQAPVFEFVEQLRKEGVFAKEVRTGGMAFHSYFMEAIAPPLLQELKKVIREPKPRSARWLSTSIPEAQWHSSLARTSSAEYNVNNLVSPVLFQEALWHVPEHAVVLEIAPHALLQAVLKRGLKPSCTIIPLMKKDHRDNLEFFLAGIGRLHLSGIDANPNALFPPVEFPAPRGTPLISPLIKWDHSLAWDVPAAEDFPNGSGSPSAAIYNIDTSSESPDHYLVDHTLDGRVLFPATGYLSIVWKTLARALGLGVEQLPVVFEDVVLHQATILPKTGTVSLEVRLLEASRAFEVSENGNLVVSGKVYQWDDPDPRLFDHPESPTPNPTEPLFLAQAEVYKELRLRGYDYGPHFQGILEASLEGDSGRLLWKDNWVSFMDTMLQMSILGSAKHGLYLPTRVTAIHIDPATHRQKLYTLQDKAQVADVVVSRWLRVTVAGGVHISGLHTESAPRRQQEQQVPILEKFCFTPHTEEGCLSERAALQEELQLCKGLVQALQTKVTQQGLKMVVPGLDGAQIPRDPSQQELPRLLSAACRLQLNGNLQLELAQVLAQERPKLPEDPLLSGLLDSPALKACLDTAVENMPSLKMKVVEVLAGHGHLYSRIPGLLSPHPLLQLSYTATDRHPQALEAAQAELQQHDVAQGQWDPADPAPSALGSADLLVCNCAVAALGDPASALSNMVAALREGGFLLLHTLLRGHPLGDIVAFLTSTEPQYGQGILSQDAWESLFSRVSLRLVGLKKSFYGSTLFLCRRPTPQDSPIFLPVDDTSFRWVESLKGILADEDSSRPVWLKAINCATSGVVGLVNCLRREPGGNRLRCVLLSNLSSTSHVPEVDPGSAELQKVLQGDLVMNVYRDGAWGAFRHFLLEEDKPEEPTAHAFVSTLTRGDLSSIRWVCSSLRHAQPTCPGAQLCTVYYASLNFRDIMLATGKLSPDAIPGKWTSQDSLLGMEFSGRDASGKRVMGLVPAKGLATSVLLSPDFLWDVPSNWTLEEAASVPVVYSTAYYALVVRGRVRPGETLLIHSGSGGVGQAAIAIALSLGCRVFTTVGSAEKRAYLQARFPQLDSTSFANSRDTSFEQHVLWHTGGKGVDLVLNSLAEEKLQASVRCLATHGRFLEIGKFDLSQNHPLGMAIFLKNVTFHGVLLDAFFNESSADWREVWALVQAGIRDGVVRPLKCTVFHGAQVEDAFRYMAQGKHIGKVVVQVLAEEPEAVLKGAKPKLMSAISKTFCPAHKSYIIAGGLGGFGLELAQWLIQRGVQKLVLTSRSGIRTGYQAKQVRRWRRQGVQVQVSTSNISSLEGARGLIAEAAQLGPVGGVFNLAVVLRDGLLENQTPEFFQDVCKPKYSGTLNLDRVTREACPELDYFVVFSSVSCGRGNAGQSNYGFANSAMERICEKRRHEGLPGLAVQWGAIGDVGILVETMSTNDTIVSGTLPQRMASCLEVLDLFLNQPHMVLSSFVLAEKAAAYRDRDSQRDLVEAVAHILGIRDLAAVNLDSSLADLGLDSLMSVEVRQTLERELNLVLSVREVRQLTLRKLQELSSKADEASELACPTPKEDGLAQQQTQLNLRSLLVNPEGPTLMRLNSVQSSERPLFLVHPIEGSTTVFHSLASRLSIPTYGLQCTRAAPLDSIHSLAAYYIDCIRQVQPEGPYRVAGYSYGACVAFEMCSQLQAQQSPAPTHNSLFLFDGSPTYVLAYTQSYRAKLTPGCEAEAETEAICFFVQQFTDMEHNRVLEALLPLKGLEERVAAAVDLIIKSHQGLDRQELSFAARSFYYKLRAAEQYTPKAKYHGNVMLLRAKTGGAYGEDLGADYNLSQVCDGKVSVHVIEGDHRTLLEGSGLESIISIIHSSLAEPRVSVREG

On to `CS/C(C)=N/OC(=O)N(C)SN(C)C(=O)O/N=C(\C)SC`, for which the call in [1], in [2], in [3], in test [4], in [5] and in test [6] was inactive. For the same compound, the compound was called inactive in test [7].
`CON(C)C(=O)Nc1ccc(Cl)c(Cl)c1`: the result in test [8], in test [9], in test [2], in test [3], in test [10] and in test [11] was inactive. Further, the result in [12], in test [13], in [14], in [15], in [16] and in [4] was inactive. Besides, the compound was called inactive in test [6]. Further, the AC50 was 4.86 µM (active) in [5] and 85.8 µM (active) in [7].
On to `CCCC1COC(Cn2cncn2)(c2ccc(Cl)cc2Cl)O1` (stereo not drawn), for which the outcome in [17], in test [2], in [3], in test [10], in test [11] and in test [12] was inactive. The compound was called inactive in test [18], in [15] and in [16]. The AC50 was 0.357 µM (active) in [13]; 0.323 µM (active) in test [14]; 72 µM (active) in test [4]; 83.3 µM (active) in test [5]; 33.2 µM (active) in test [7].
Take `COc1nc(NC(C)C)nc(NC(C)C)n1`: the compound was called inactive in [17], in test [9], in test [2], in test [3], in [10] and in test [11]. The call in test [12], in test [13], in test [14], in test [15], in [16] and in [4] was inactive. Moreover, the call in test [5], in [6] and in [7] was inactive. The results for the AC50 in test [19] and in [20] were 6.99 µM (active) and 3.8 µM (active), respectively.
For `CCOC(=O)CC(SP(=S)(OC)OC)C(=O)OCC` (stereo not drawn), the compound was classed as inactive in [2], in [3], in test [10], in test [11], in test [18] and in test [13]. Further, the call in [14], in [15], in [4], in test [6] and in test [7] was inactive. Moreover, the AC50 in test [12] is 25.8 µM (active); in test [16] it was 21 µM (active).
In the case of `CC1COC(Cn2cncn2)(c2ccc(Oc3ccc(Cl)cc3)cc2Cl)O1` (stereo not drawn), the AC50 in test [17] is 11.2 µM (active); in test [8], 11.4 µM (active); in [12], 0.5 µM (active); in [14], 0.372 µM (active); in test [15] it was 0.334 µM (active); in test [4] it was 17.9 µM (active). In addition, the AC50 in test [5] was 29.7 µM (active); in test [7], 12.7 µM (active). Moreover, the result in [2], in test [3], in test [10], in [11], in test [13] and in test [19] was inactive. In addition, the result in test [20], in test [16] and in test [6] was inactive.
